We go through eleven molecules from ChEMBL document CHEMBL3988442, “University of Dundee, Small-Polar-MMV Screening Library” (2021).

For some of these results: Results with a measured potency or affinity are listed apart.

What all share (parameters): scale not given: direction of the effect not stated beside the values
Experiment [1] concerns the target Protein translocase subunit SecA (Escherichia coli (strain K12)) (UniProt P10408). As to the kind of experiment: Assay to Identify E. coli SecA ATPase Inhibitors. The class given is functional. The conditions noted are these: 30 µM.
The target in experiment [2] is T1, Ubiquitin-activating enzyme e1, putative (Leishmania donovani (strain BPK282A1)) (UniProt E9BSI1).
T1 sequence (whole entry): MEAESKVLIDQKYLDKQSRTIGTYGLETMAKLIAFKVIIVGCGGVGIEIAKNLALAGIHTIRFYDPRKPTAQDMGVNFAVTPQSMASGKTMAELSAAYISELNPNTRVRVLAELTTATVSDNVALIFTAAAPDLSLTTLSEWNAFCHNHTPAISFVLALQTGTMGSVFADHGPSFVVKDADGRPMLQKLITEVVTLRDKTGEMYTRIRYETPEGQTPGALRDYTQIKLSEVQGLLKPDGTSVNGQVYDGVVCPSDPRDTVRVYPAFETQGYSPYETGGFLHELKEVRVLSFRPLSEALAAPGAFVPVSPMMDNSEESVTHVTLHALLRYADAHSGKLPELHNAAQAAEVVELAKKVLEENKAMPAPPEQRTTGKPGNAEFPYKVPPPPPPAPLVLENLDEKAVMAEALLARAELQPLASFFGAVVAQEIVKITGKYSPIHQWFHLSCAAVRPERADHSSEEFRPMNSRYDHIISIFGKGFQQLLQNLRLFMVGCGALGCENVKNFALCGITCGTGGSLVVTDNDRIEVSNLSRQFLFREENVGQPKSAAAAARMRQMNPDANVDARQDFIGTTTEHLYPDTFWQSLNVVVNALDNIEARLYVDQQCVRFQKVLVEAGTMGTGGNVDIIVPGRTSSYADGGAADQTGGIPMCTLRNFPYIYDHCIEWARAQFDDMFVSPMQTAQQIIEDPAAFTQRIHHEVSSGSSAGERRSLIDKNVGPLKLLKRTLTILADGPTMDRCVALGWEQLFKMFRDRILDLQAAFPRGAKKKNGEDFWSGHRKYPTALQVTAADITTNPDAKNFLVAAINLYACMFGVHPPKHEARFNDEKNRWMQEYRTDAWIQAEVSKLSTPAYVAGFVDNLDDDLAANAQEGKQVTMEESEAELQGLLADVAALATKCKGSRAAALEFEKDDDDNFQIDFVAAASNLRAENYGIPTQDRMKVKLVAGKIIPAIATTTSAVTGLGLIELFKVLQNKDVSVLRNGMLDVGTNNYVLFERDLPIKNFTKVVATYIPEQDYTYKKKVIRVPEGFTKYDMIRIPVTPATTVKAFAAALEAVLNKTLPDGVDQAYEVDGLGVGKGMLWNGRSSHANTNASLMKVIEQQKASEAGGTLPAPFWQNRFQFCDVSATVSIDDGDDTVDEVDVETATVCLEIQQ
As to the kind of experiment: Leishmania donovani Ubiquitin Activating Enzyme (LdE1). The class given is functional. The conditions noted are these: 30 µM.

Experiment [3] has as its target AMP-activated protein kinase, AMPK (Homo sapiens) (UniProt P54646+O43741+P54619+Q9UGJ0+Q9Y478+Q13131+Q9UGI9). Nature of the experiment: AMP-dependent Kinase enzyme assay. An in vitro enzyme assay that detects ADP turnover that is directly proportional to AMPK activity. This uses naive AMPK that is activated during the assay with MK-8722. Type of experiment: functional. The note with it: 30 µM.

Experiment [4] deals with Sialic acid-binding Ig-like lectin 9 (Homo sapiens) (UniProt Q9Y336). As to the kind of experiment: Hs-Siglec9 ALPHAscreen SOP 20170721. The note with it: 10 µM.
Sialic acid-binding Ig-like lectin 9 (Homo sapiens), sequence (Q9Y336 whole entry): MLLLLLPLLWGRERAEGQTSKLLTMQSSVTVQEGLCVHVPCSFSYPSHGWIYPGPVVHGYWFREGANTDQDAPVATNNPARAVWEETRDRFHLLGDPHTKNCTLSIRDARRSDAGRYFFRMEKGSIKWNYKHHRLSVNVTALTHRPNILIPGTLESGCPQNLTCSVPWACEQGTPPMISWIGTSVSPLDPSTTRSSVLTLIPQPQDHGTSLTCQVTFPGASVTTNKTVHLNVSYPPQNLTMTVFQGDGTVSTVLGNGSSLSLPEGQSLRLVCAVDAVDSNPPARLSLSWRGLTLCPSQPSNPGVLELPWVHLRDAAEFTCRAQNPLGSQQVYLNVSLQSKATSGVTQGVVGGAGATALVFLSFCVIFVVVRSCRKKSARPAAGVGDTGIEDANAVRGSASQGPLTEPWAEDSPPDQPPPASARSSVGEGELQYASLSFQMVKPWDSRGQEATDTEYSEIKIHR
The subject of a further experiment is Trypanosoma cruzi. Nature of the experiment: Trypanosoma cruzi phosphomannomutase and mannose-1-phosphate guanylyltransferase assay. Type of experiment: functional. The conditions noted are these: 10 µM.
Experiment [5] deals with T2, Arginase-2, mitochondrial (Homo sapiens) (UniProt P78540).
T2 sequence (whole entry): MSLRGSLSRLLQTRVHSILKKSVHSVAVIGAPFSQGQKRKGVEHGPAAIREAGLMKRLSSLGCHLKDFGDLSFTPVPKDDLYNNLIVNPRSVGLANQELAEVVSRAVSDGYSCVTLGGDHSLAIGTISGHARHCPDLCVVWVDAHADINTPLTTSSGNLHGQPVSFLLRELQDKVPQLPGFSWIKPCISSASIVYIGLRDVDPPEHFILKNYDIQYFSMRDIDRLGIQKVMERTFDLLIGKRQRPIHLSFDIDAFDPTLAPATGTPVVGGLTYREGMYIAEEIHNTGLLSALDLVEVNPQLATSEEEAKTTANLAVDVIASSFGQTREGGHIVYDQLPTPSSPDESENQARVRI
Nature of the experiment: in vitro enzyme assay to detect the production of urea directly proportional to the activity of Arginase II. Also: in the data most compounds retested in dose-response had high values. Type of experiment: functional. The note with it: 33.3 µM.

The target of experiment [6] is T3, Proteasome subunit beta (Trypanosoma cruzi) (UniProt O96673).
T3 sequence (whole entry): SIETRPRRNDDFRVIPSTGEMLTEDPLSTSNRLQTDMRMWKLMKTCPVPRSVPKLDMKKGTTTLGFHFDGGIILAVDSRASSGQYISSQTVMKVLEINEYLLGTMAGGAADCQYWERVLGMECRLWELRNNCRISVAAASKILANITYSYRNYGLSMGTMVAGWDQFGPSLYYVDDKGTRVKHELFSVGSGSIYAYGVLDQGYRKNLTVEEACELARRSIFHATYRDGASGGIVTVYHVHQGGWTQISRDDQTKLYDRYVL
Nature of the experiment: Trypanosoma cruzi proteasome chymotrypsin-like activity (TcProtChymo) assay. Also: in the data most compounds retested in dose-response had high values. Type of experiment: functional. The note with it: 9.37 µM.

The species entered for the next experiment is Homo sapiens. Nature of the experiment: To identify inhibition of the IFN signalling (Jak-Stat) pathway via expression of an eGFP reporter gene under the control of an IFN-stimulated response element (ISRE) containing MxA promoter. The class given is functional. The conditions noted are these: 30 µM. In general terms: A reporter such as luciferase makes a cellular process visible.

Experiment [7] addresses T4, Tyrosyl-tRNA synthetase, putative (Trypanosoma cruzi (strain CL Brener)) (UniProt Q4DSP6).
T4 sequence (whole entry): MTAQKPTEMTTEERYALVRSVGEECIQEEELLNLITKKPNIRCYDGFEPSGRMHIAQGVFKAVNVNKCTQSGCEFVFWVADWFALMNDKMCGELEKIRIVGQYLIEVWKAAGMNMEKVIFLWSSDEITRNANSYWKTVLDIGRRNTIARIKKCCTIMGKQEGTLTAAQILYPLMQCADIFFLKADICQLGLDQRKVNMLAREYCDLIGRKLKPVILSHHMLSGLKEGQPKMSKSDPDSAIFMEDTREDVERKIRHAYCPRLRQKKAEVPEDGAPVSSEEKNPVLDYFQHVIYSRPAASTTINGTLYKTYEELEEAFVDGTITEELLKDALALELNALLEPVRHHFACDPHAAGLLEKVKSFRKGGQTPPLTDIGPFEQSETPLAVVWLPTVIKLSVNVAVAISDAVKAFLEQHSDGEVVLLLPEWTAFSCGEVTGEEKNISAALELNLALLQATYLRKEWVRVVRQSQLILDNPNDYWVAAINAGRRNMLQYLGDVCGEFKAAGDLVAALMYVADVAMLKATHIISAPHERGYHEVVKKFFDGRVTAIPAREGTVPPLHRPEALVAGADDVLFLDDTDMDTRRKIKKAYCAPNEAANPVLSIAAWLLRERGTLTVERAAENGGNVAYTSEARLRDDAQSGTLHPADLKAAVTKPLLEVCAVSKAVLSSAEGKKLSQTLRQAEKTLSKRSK
As to the kind of experiment: Trypanosoma cruzi tyrosyl tRNA synthetase (TcYRS) _High Tyrosine SOP. Also: in the data most compounds retested in dose-response had high values. Type of experiment: functional. The conditions noted are these: 30 µM.

Experiment [8] deals with T4, Tyrosyl-tRNA synthetase, putative (Trypanosoma cruzi (strain CL Brener)). Nature of the experiment: Trypanosoma cruzi tyrosyl tRNA synthetase (TcYRS) SOP. The class given is functional. The note with it: 30 µM.
The target in experiment [9] is Chromo domain-containing protein 1 (Saccharomyces cerevisiae (strain ATCC 204508 / S288c) (Baker's yeast)) (UniProt P32657). Nature of the experiment: ScCHD-1 Enzyme Inhibition Assay. Also: in the data most compounds retested in dose-response had high values. The class given is functional. The note with it: 30 µM.
Chromo domain-containing protein 1 (Saccharomyces cerevisiae (strain ATCC 204508 / S288c) (Baker's yeast)), sequence (P32657 whole entry, the tested form may be a part): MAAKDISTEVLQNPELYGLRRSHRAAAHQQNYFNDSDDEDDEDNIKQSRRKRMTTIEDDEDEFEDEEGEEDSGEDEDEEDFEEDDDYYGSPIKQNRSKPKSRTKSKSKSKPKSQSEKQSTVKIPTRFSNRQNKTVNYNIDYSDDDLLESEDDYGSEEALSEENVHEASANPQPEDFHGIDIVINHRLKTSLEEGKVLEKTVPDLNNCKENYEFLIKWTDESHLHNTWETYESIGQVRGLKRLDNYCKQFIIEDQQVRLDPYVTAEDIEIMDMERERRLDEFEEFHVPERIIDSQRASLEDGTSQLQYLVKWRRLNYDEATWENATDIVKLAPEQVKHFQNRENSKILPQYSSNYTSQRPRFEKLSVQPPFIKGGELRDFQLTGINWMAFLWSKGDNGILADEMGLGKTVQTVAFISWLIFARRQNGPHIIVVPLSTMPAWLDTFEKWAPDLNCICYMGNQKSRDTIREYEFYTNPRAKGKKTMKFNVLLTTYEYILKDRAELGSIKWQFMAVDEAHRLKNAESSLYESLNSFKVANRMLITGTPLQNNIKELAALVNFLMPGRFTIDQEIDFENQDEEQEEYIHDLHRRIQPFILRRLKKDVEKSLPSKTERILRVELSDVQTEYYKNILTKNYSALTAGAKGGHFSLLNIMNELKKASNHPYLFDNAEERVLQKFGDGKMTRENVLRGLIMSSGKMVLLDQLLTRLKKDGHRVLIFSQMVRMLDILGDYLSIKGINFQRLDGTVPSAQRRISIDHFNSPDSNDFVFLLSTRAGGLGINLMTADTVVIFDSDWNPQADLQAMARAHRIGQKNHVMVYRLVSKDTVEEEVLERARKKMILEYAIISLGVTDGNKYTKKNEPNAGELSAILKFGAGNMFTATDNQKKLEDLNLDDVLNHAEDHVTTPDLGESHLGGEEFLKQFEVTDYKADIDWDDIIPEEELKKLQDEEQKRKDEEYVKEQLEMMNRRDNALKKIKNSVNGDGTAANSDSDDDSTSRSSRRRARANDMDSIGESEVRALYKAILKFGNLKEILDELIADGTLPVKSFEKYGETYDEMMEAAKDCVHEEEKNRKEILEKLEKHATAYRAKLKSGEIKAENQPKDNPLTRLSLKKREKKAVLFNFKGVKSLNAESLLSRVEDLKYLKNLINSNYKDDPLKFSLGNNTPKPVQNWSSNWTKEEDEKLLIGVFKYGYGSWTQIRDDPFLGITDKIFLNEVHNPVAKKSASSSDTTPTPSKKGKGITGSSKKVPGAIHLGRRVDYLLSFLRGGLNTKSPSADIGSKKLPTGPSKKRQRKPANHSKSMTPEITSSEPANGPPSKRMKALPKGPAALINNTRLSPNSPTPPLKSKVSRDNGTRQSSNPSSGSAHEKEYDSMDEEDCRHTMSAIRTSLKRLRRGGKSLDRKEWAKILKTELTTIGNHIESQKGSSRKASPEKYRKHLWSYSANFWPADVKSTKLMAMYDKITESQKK

Protein translocase subunit SecA (Escherichia coli (strain K12)), sequence (P10408 whole entry): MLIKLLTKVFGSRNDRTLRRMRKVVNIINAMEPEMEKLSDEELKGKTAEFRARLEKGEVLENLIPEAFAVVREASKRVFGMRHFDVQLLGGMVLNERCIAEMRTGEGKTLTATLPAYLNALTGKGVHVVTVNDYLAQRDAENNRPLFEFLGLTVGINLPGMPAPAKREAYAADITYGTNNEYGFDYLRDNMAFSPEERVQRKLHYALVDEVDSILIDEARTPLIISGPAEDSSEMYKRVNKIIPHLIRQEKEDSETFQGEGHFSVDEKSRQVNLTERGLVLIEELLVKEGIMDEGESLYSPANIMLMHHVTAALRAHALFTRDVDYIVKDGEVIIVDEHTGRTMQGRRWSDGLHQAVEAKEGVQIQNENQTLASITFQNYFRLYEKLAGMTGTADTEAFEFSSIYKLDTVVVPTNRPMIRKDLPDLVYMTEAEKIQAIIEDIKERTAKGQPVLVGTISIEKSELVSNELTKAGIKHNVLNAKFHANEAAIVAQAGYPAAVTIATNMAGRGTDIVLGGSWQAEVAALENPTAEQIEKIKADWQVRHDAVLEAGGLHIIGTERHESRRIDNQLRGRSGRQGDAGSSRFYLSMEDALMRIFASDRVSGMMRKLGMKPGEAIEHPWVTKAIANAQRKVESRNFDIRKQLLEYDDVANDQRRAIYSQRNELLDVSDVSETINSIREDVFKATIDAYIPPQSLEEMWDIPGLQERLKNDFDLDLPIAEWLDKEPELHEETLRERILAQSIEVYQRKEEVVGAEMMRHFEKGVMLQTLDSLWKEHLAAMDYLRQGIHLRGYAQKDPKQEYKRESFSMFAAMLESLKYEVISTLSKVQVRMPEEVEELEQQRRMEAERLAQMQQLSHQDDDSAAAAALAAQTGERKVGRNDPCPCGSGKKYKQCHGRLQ

Consider `CC1=N[C@@]2(CC[C@@H]3CN(CC(=O)N(C)C)C[C@@H]32)C(=O)N1CC(C)C`, for which the Percent Effect in experiment [1] is 3.62%; in experiment [2], 12%; in experiment [3], 42.2%; in experiment [4], 1.63%; in the experiment on Trypanosoma cruzi it was -8.25%; in experiment [5], -20.6%. Also, the Percent Effect was 9.43% in [6]; 24.2% in the experiment filed under Homo sapiens; 1.06% in experiment [7]; 0% in [8]; -8.72% in experiment [9].
`CC(=O)N1CCCC1c1cccc(Cc2ccc(F)cc2)n1` (stereo unspecified): the Percent Effect was -4.97% in [1]; 5.33% in [2]; 10.8% in [3]; 3.6% in [4]; 5.91% in the experiment on Trypanosoma cruzi; -0.233% in experiment [5]. Further, the Percent Effect in experiment [6] was 5.37%; in the experiment filed under Homo sapiens, 15.6%; in experiment [7] it was 4.25%; in [8], 8.97%; in experiment [9], 1.18%.
On to `CCn1ncc2c1C(COC)CN(Cc1ccc(OC)cc1)C2` (stereo unspecified), for which the Percent Effect is -1.81% in experiment [1]; 5.41% in experiment [2]; -4.68% in [3]; 14.4% in experiment [4]; 2.44% with Trypanosoma cruzi; 0.744% in [5]. The Percent Effect in experiment [6] was 3.35%; in the experiment filed under Homo sapiens, 40%; in experiment [7] it was 2.15%; in experiment [8], 6.17%; in experiment [9], -11.4%.
`CCn1cc(NC(=O)C2CCN(CCOC(C)C)CC2)cn1`: the Percent Effect in experiment [1] was -6.99%; in [2], 7.89%; in experiment [3], -2.47%; in experiment [4], -0.756%; in the experiment on Trypanosoma cruzi, -6.07%; in experiment [5], -3.6%. Moreover, the Percent Effect in experiment [6] was found to be 3.98%; in the experiment filed under Homo sapiens, 6.54%; in experiment [7] it was 2.46%; in experiment [8] it was 3.7%; in [9], 0.215%.
For the molecule `O=C(CN(C1=NCCCC1)c1ccccc1)c1ccccc1`, the Percent Effect is -3.17% in [1]; -2.63% in experiment [2]; 3.38% in [3]; -3.96% in [4]; -3.21% in the experiment on Trypanosoma cruzi; -7.1% in experiment [5]. The Percent Effect in [6] is 7.96%; in the experiment listed under Homo sapiens, -2.85%; in [7] it was -3.19%; in experiment [8], -10.4%; in experiment [9] it was -5.81%.
As to `CN(C)[C@@H]1CCN(C(=O)NC2CCCC2)[C@H]1Cc1cnn(C)c1`, the Percent Effect in experiment [1] was -4.9%; in [2] it was 2.67%; in experiment [3] it was -90.2%; in experiment [4], 5.44%; in the experiment with Trypanosoma cruzi it was -0.197%; in experiment [5], 2.1%. Also, the Percent Effect in [6] is 7.84%; in the experiment filed under Homo sapiens, -0.845%; in experiment [7], 1.06%; in [8] it was -3.85%; in [9], 1.31%.
As for `COc1ccc(N2CCC(C(=O)/N=c3/[nH]ccs3)CC2)nn1`, the Percent Effect in experiment [1] was -5.79%; in experiment [2] it was 1.33%; in [3], 5.74%; in [4] it was 6.32%; with Trypanosoma cruzi it was 0.589%; in [5], -13.9%. The Percent Effect was 11.3% in experiment [6]; 44.8% in the experiment listed under Homo sapiens; 5.29% in experiment [7]; 12.8% in [8]; -12.7% in [9].
With `COc1ccccc1OCC(=O)Nc1ncccc1Cl`, the Percent Effect in [1] is -3.19%; in experiment [2] it was 15.3%; in experiment [3], -6.62%; in experiment [4] it was 22.9%; in the experiment on Trypanosoma cruzi it was 2.62%; in experiment [5], -2.65%. Moreover, the Percent Effect in experiment [6] is 4.39%; in the experiment listed under Homo sapiens, -9.45%; in experiment [7], 3.16%; in experiment [8], 10.3%; in [9] it was -3.43%.
`Cc1cccc(NC2CCN(C(=O)Nc3cc(C)on3)CC2)n1`: the Percent Effect in experiment [1] is -3.9%; in experiment [2], 12.7%; in experiment [3], -3.67%; in experiment [4], 8.79%; with Trypanosoma cruzi, 5.57%; in experiment [5], 0.76%. The Percent Effect is 1.39% in experiment [6]; -22.6% in the experiment filed under Homo sapiens; 4.43% in [7]; 16.5% in experiment [8]; -8.82% in [9].
Take `Cn1cc(C(=O)NC[C@@H]2OC[C@H]3CN(S(C)(=O)=O)CC[C@H]32)cn1`: the Percent Effect is -0.605% in [1]; -74% in experiment [2]; -4.74% in experiment [3]; 17% in experiment [4]; 7.74% in the experiment with Trypanosoma cruzi; -1.6% in [5]. Also, the Percent Effect in [6] was 11%; in the experiment listed under Homo sapiens, 9.87%; in experiment [7], 5.21%; in experiment [8], 1.24%; in [9], -6.34%.
Regarding `Cc1nnc(CN2CCCC(c3cc(C(N)=O)[nH]n3)C2)o1` (stereo unspecified), the Percent Effect was -3.02% in [1]; -5.41% in [2]; 0.969% in experiment [3]; 11.5% in experiment [4]; -1.23% in the experiment with Trypanosoma cruzi; 0% in experiment [5]. Also, the Percent Effect in [6] was -2.34%; in the experiment listed under Homo sapiens, 2.07%; in experiment [7] it was -1.48%; in experiment [8] it was -1.24%; in experiment [9], 1.61%.
